Four compounds from PMC5540273 (PLoS ONE, 2017) can be followed below.

Some test systems named below: DDR1; DDR2; DMPK; DYRK1A; DYRK1B; DYRK2; EGFR; EIF2AK1; EPHA1; EPHA2; EPHA3; EPHA4; EPHA5; EPHA6.
Common to all, as to conditions: concentration: 1 μM,replicates: in singlicate; n = 1
The next assay relates to T1, DCAMKL2.
T1 construct: gene DCLK2

For the next assay, the system named is T2, DCAMKL3.
T2 construct: gene DCLK3

Another assay relates to T3, DLK.
T3 construct: gene MAP3K12

Another assay concerns T4, DMPK2.
T4 construct: gene CDC42BPG

The next assay concerns T5, DRAK1.
T5 construct: gene STK17A

The next assay relates to T6, DRAK2.
T6 construct: gene STK17B
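Also: KINOMEscan kinase panel screen.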

Turning to `CC(C)Nc1cc(-c2ccc3c(N)n[nH]c3c2)nc(N)n1` [GSK2221681], the “%Inh” value in the assay on DCAMKL2 is given as 20%; in the assay on DCAMKL3 it was 51%; in the assay on DDR1, 0%; in the assay on DDR2, 0%; in the assay with DLK it was 28%; with DMPK2, 0%. Further, the “%Inh” value in the assay on DMPK worked out at 0%; in the assay on DRAK1 it was 99%; with DRAK2 it was 0%; in the assay on DYRK1A, 50%; in the assay on DYRK1B it was 14%; with DYRK2, 87%. For the same compound, the “%Inh” value in the assay with EGFR is reported as 58%; in the assay on EIF2AK1, 0%; in the assay with EPHA1 it was 0%; in the assay on EPHA2, 0%; with EPHA3, 0%; in the assay on EPHA4, 0%. Further, the “%Inh” value in the assay with EPHA5 and with EPHA6 was 0% each time.
In the case of `Cc1cc2cn[nH]c2cc1-c1cccc2c(N)c(C(N)=O)nnc12`, the “%Inh” value in the assay with DCAMKL2 is 37%; in the assay with DCAMKL3 it was 98.8%; with DDR1 it was 0%; in the assay with DDR2, 0%; in the assay with DLK, 98.8%; in the assay on DMPK2 it was 7%. Further, the “%Inh” value was 0% in the assay on DMPK; 47% in the assay on DRAK1; 27% with DRAK2; 13% with DYRK1A; 0% with DYRK1B; 23% in the assay with DYRK2. For the same compound, the “%Inh” value in the assay with EGFR came out at 56%; with EIF2AK1 it was 26%; with EPHA1 it was 17%; with EPHA2, 0%; in the assay on EPHA3, 0%; with EPHA4, 8%. Also, the “%Inh” value in the assay with EPHA5 is 89%; in the assay with EPHA6, 0%.
Take `CN(C)CC(O)COc1ccc(Nc2nccc(-c3cnn4nc(N5CCOCC5)ccc34)n2)cc1` (centres unmarked) [GW767488]: the “%Inh” value turned out to be 61% with DCAMKL2; 64% in the assay with DCAMKL3; 0% in the assay on DDR1; 0% in the assay on DDR2; 61% in the assay on DLK; 17% in the assay on DMPK2. The “%Inh” value in the assay with DMPK is on record as 20%; with DRAK1, 99.7%; in the assay on DRAK2, 93.1%; with DYRK1A, 73%; in the assay with DYRK1B, 69%; in the assay with DYRK2, 87%. Further, the “%Inh” value in the assay with EGFR came to 17%; in the assay with EIF2AK1, 42%; in the assay on EPHA1 it was 34%; in the assay on EPHA2 it was 0%; with EPHA3 it was 9%; in the assay on EPHA4, 8%. The entries for the “%Inh” value with EPHA5 and in the assay on EPHA6 were 9% and 0%, respectively.
For `O=C(NCCCN1CCOC1=O)c1cnc(NCc2cc(Cl)ccc2Cl)nc1NC1CCCC1`, the “%Inh” value is reported as 1% with DCAMKL2; 18% in the assay on DCAMKL3; 0% with DDR1; 11% in the assay on DDR2; 37% with DLK; 0% with DMPK2. Moreover, the “%Inh” value in the assay on DMPK was 0%; in the assay on DRAK1, 0%; in the assay with DRAK2, 0%; with DYRK1A it was 0%; in the assay on DYRK1B, 21%; with DYRK2, 0%. Moreover, the “%Inh” value with EGFR came out at 0%; with EIF2AK1, 0%; in the assay on EPHA1 it was 12%; in the assay on EPHA2, 25%; in the assay on EPHA3, 0%; with EPHA4, 14%. Further, the “%Inh” value in the assay on EPHA5 worked out at 17%; in the assay on EPHA6 it was 28%.
